Screening results deposited in PubChem BioAssay by National Center for Advancing Translational Sciences (NCATS).
A selection: hits, their analogues and other compounds. The true share with any hit is near 12%.
JMJD2A Tudor inh – qHTS Assay for Inhibitors of JMJD2A-Tudor Domain; AlphaScreen JMJD2A-Tudor / H3K4me3 peptide binding; Potency, µM (doses to about 114 µM), usual class: inhibitors; 4.4% of 390,000 active; note: nearly all actives have a fitted effect of over 50% in size
BAZ2B inh – qHTS Assay for Inhibitors of BAZ2B | Bromodomain adjacent to zinc finger domain protein 2B (Homo sapiens), Q9UIF8 | AlphaScreen BAZ2B-H3K14Ac peptide displacement | Potency, µM (series often up to 114 µM), usual class: inhibitors | 4.4% of 360,000 active; note: nearly all actives have a fitted effect of over 60% in size
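AlphaScreen luminescence quantifies BAZ2B engagement of H3K14Ac peptide; the protein and biotinylated peptide are both at 50 nM final, buffer PBS pH 7.4 with 0.01% Tween-20, all steps at room temperature.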
G9a block – qHTS Assay for Inhibitors of Histone Lysine Methyltransferase G9a. Histone-lysine N-methyltransferase EHMT2 (Homo sapiens), Q96KQ7. G9a H3K9 monomethylation, AlphaScreen, 2 h. Potency, µM (highest dose often 102 µM), usual class: inhibitors. 8.8% of 350,000 active. AID 504332, 2011; note: nearly all actives have a fitted effect of over 75% in size
Target sequence (Q96KQ7 913-1193 limits assumed): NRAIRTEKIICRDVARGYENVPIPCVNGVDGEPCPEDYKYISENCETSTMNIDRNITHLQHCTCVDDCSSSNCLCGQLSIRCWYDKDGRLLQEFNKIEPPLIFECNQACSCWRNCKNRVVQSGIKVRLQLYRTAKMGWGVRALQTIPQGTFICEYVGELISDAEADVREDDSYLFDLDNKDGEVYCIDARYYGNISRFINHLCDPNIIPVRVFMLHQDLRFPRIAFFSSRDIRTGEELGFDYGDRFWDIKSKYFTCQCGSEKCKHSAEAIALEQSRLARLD
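Chemiluminescent proximity detection of H3K9 monomethylation, read after 10 min bead incubation in the dark. Reaction: 20 nM G9a, 500 nM biotin-H3K9 peptide, 20 uM SAM cofactor, 2 h, room temperature, following 15 min enzyme-compound preincubation.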
Sfp inh – qHTS Assay for Inhibitors of Bacillus subtilis Sfp phosphopantetheinyl transferase (PPTase); Potency, µM, usual class: inhibitors; 4'-phosphopantetheinyl transferase ffp (Bacillus subtilis), Q9F4F7; AID 1490, 2009; Biochemical Sfp PPTase activity, qHTS; 3.5% of 310,000 active;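 note: the enzyme is Sfp with the accession as filed and its product quenches rhodamine fluorescence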
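Sfp 15 nM + cpd, 15 min RT; start w/ rhodamine-CoA 5 uM, BHQ-2-YbbR 12.5 uM (final); 50 mM Hepes pH 7.6, 10 mM MgCl2, 0.01% NP-40, 0.01% BSA; read 525/598 nm at 0 and 30 min.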
TDP1 inh – qHTS Assay for Inhibitors of Tyrosyl-DNA Phosphodiesterase (TDP1); Potency, µM (highest dose often 130 µM), most hits filed as inhibitors; recombinant TDP1, AlphaScreen DNA substrate cleavage; 0.28% of 350,000 active; Tyrosyl-DNA phosphodiesterase 1 (Homo sapiens), Q9NUW8; note: nearly all actives have a fitted effect of over 40% in size
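Recombinant E. coli-expressed Tdp1 (1 nM) preincubated with compound 15 min at RT, then 5'-biotin/3'-phosphotyrosine-FITC DNA substrate (15 nM) added for 5 min. AlphaScreen beads (10 ug/ml) added, 10 min RT; tyrosine-FITC cleavage read as signal loss.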
HP1b chromo inh – HTS for Inhibitors of HP1-beta Chromodomain Interactions with Methylated Histone Tails; Potency, µM (highest dose often 114 µM), usual class: inhibitors; AlphaScreen HP1-beta / biotin-H3K9me3 peptide binding; 0.56% of 390,000 active; note: nearly all actives have a fitted effect of over 70% in size
Target sequence (P83916 whole entry, looked up): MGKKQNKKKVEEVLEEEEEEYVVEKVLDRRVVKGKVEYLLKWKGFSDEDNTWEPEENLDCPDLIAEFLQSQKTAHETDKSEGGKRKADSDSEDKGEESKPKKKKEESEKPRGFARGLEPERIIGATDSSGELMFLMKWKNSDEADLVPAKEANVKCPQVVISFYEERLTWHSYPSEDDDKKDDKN
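HP1-beta protein (50 nM final) preincubated 30 min at room temperature with biotinylated H3(1-18)K9me3 peptide (50 nM) in PBS pH 7.4, 0.01% Tween-20, then compound added for 30 min. AlphaScreen streptavidin donor/nickel chelate acceptor beads (10 ug/mL final), 30 min dark, luminescence read.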
Of the large screens only hits and unclear results are named; the others gave an inactive call; ! = repeats disagree. Calls come from the whole dose curve; as a rule, active = well fitted curve in the direction sought with a large enough effect; inconclusive = small, poorly fitted or top-dose-only effect, or another doubt; inactive = no such curve, though single readings can be large; an effect the other way counts as inactive or inconclusive.

CCOC(=O)Cc1csc(SCC(=O)NC2CCC(C)CC2)n1 (centres undefined)	none (no result: Sfp inh)
O=C(O)c1ccc(N2CCN(C(c3ccccc3)c3ccccc3)CC2)c([N+](=O)[O-])c1	JMJD2A Tudor inh inconclusive, BAZ2B inh inconclusive, G9a block 32µM (no result: TDP1 inh)
CNC(=S)NCCc1ccccc1	none (no result: TDP1 inh)
COC(=O)c1c(-c2cccc(OC)c2)csc1N	BAZ2B inh inconclusive, G9a block 39.8µM, Sfp inh 56.2µM
CC(=O)Nc1sc(N/N=C\c2ccccc2F)nc1-c1cccs1	JMJD2A Tudor inh inconclusive, G9a block 10µM, HP1b chromo inh inconclusive
Cc1ccc(NS(=O)(=O)c2ccc(CCC(=O)NCc3cccnc3)cc2)cc1	G9a block 40µM
CCC(Sc1nnc(-c2ccco2)n1C)C(=O)Nc1nnc(C)s1 (centres undefined)	none (no result: TDP1 inh)
COc1ccc(/C=c2/sc3nc(-c4ccccc4)c(-c4ccccc4)n3c2=O)cc1	BAZ2B inh inconclusive, G9a block 14µM, HP1b chromo inh inconclusive
O=C(CSc1ccc(-c2ccco2)nn1)NC1CCCCC1	JMJD2A Tudor inh inconclusive, BAZ2B inh 50µM, G9a block 45µM, Sfp inh 25µM (no result: TDP1 inh)
Clc1cc(Br)ccc1OCCOCCN1CCOCC1	JMJD2A Tudor inh 7.1µM, BAZ2B inh inconclusive, G9a block inconclusive
CCN1CCN(c2ccc(S(=O)(=O)N3CCCCC3)cc2NC(=O)COc2ccc(F)cc2Cl)CC1	JMJD2A Tudor inh inconclusive, BAZ2B inh inconclusive, G9a block inconclusive, Sfp inh inconclusive
O=C(CCSCc1ccc(Cl)cc1)NCc1cccs1	none
C=CCNC(=O)/C(=C/c1ccco1)NC(=O)c1ccc(Br)o1	G9a block inconclusive, Sfp inh 10µM
CCC(C)c1cc([N+](=O)[O-])cc([N+](=O)[O-])c1OC(=O)OC(C)C (centres undefined)	none (no result: JMJD2A Tudor inh, BAZ2B inh, G9a block, HP1b chromo inh)
Cc1ccc2c(c1)C(CCN)C(=O)N2Cc1ccccc1 (centres undefined)	G9a block inconclusive
COCCNc1nc(-c2cccc(OC)c2)nc2ccccc12	none (no result: JMJD2A Tudor inh, BAZ2B inh, G9a block, HP1b chromo inh)
O=C(COC(=O)c1ccccn1)NCCc1ccc(Cl)cc1	none (no result: BAZ2B inh, G9a block, Sfp inh)
CCC(C)NCCOc1ccccc1C (centres undefined)	JMJD2A Tudor inh 3.16µM, BAZ2B inh 50.1µM, G9a block 2.82µM, Sfp inh 56.2µM, TDP1 inh inconclusive, HP1b chromo inh inconclusive
CC(=O)N1CCc2c(sc3c2c(=O)n(-c2ccc(F)cc2)c(=O)n3Cc2cc(C)ccc2C)C1	none (no result: Sfp inh)
CCCCCCCCCCC1=C(C)C(=O)C(OC)=C(OC)C1=O	G9a block 5µM (no result: JMJD2A Tudor inh, BAZ2B inh, HP1b chromo inh)
COc1cc(C2C(C(=O)c3ccc(C)o3)=C(O)C(=O)N2c2cc(C)on2)cc(Br)c1O (centres undefined)	G9a block inconclusive
O=C(/C=C/c1ccccc1)NC(=S)Nc1ccc2c3c(cccc13)CC2	none
CC(=O)CCc1ccc(OCC(O)CNC2CCCc3ccccc32)cc1 (centres undefined)	JMJD2A Tudor inh 3.5µM, BAZ2B inh inconclusive, G9a block inconclusive
CC1CCCN(C(=O)COC(=O)c2cccc(NS(=O)(=O)c3ccccc3)c2)C1 (centres undefined)	none (no result: Sfp inh)
CC1=CS(=O)(=O)CC1Sc1nc2ccccc2[nH]1 (centres undefined)	G9a block 79µM
CC1CCN(c2ccc(NC(=O)Cc3ccccc3)cc2)CC1	none (no result: G9a block, TDP1 inh)
O=C(Nc1ncc([N+](=O)[O-])s1)c1cccc([N+](=O)[O-])c1	G9a block inconclusive
CC(C(=O)O)N1C(=O)/C(=C/C=C/c2ccco2)SC1=S (centres undefined)	JMJD2A Tudor inh 3.16µM, BAZ2B inh 2.51µM, G9a block 3.16µM, Sfp inh 50.1µM, TDP1 inh inconclusive, HP1b chromo inh inconclusive
CC(=O)NC(NC(=S)Nc1ccc(C)cc1C)C(Cl)(Cl)Cl (centres undefined)	G9a block 44.7µM
COc1ccc(-c2nnc(SCC(=O)NCc3ccc(C)cc3)nc2-c2ccc(OC)c(OC)c2)cc1OC	none (no result: Sfp inh)
Cc1nc2ccc(NC(=O)COc3ccccc3C)cc2s1	G9a block 45µM, Sfp inh 32µM
COc1cccc(-n2c(-c3cccc(F)c3)nc3c(cnn3-c3ccc(C)cc3)c2=O)c1	none (no result: BAZ2B inh, Sfp inh)
CCCn1c(=O)c2[nH]c(-c3ccc(S(=O)(=O)O)cc3)nc2n(CCC)c1=O	G9a block 21.2µM! (no result: Sfp inh)
